# The supplement of paper PMC11732987, “Enantioselective OTUD7B fragment discovery through chemoproteomics screening and high-throughput optimisation” (Communications Chemistry, 2025)
# Values without a mark were called inactive.
# Key:
# Assay in all cases: log2 ratio of Biotin-Ahx-Ub-VS probe labelling (fragment/DMSO); higher = less target engagement (more negative = stronger competition), active = hit call of the paper (q ≤ 0.05, log2 ratio ≤ -1)
# Conditions in all cases: compound concentration: 200 uM; treatment time: 3 h
# [1] = target: T1, OTUD6B (UniProt Q8N6M0)
# T1 sequence (whole entry): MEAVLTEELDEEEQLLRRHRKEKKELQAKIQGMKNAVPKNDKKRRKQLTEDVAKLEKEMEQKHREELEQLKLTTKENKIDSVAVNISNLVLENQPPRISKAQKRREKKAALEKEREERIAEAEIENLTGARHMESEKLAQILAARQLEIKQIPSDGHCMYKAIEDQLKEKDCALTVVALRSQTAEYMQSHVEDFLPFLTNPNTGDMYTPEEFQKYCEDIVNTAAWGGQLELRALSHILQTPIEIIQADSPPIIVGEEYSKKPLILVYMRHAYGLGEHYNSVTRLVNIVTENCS
# Procedure, shortened: (§1)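 Using Biotin-Ahx-Ub-VS at 0.5 µM final for 1 h, DUBs were labelled in HEK293T lysate (495 µg per sample) that had first been treated in triplicate with fragment at 200 µM or vehicle for 3 h. NeutrAvidin enrichment, LysC and trypsin digestion and diaPASEF LC-MS/MS followed. Spectronaut label-free quantities were global-median-normalised. Values are average log2 fragment/vehicle ratios by unpaired t-test, using proteins with ≥2 unique peptides.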
# [2] = target: T2, OTUD7B (UniProt Q6GQQ9)
# T2 sequence (whole entry): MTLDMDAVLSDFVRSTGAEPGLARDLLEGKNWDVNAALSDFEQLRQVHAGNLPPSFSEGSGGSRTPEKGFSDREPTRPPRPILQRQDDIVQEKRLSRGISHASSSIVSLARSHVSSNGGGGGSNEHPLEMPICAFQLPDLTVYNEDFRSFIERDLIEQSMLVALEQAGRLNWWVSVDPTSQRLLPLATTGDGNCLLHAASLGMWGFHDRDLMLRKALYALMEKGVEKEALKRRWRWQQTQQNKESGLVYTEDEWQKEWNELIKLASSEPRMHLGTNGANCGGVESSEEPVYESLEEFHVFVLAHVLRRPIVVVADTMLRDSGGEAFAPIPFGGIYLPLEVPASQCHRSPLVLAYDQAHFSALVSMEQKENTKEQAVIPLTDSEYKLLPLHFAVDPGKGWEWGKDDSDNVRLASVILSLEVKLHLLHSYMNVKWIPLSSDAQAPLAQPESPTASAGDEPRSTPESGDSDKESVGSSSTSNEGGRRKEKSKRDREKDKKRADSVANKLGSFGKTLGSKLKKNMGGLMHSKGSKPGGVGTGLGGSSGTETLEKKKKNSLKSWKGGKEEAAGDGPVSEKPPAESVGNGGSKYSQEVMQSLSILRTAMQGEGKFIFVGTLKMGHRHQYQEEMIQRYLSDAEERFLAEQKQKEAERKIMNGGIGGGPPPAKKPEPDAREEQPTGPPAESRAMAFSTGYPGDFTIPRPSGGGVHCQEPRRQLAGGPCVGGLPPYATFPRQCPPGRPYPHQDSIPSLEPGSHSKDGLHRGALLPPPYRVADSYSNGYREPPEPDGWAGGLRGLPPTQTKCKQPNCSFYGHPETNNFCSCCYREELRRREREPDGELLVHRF
# Procedure, shortened: as §1
# [3] = target: PRPF8 (UniProt Q6P2Q9)
# Procedure, shortened: as §1
# [4] = target: T3, PSMD7 (UniProt P51665)
# T3 sequence (whole entry): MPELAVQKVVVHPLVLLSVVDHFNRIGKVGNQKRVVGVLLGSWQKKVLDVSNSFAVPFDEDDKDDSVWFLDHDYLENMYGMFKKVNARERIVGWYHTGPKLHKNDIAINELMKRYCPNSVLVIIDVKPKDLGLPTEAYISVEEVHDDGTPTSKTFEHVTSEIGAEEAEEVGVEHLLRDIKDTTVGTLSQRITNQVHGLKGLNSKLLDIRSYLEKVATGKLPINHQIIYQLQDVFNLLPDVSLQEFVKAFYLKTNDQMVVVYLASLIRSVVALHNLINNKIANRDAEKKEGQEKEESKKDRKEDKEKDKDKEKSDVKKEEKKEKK
# Procedure, shortened: as §1
# [5] = target: UCHL1 (UniProt P09936)
# Procedure, shortened: as §1
# [6] = target: T4, UCHL3 (UniProt P15374)
# T4 sequence (whole entry): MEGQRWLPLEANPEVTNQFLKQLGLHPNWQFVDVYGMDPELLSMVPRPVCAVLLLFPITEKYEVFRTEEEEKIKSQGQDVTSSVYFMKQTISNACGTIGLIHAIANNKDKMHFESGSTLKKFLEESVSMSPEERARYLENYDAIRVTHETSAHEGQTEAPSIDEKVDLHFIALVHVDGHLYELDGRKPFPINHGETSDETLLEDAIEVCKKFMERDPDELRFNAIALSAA
# Procedure, shortened: as §1
# [7] = target: T5, UCHL5 (UniProt Q9Y5K5)
# T5 sequence (whole entry): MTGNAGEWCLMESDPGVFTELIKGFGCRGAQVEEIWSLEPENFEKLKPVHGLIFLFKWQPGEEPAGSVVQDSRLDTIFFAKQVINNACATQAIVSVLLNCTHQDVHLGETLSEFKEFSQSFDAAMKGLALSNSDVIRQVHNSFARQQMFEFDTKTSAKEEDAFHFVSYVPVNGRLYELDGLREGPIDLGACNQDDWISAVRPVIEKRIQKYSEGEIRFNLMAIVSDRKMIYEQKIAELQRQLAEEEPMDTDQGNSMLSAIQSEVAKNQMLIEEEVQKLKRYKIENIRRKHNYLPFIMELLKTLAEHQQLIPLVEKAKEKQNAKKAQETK
# Procedure, shortened: as §1
# [8] = target: USP10 (UniProt Q14694)
# Procedure, shortened: as §1
# [9] = target: T6, USP15 (UniProt Q9Y4E8)
# T6 sequence (whole entry): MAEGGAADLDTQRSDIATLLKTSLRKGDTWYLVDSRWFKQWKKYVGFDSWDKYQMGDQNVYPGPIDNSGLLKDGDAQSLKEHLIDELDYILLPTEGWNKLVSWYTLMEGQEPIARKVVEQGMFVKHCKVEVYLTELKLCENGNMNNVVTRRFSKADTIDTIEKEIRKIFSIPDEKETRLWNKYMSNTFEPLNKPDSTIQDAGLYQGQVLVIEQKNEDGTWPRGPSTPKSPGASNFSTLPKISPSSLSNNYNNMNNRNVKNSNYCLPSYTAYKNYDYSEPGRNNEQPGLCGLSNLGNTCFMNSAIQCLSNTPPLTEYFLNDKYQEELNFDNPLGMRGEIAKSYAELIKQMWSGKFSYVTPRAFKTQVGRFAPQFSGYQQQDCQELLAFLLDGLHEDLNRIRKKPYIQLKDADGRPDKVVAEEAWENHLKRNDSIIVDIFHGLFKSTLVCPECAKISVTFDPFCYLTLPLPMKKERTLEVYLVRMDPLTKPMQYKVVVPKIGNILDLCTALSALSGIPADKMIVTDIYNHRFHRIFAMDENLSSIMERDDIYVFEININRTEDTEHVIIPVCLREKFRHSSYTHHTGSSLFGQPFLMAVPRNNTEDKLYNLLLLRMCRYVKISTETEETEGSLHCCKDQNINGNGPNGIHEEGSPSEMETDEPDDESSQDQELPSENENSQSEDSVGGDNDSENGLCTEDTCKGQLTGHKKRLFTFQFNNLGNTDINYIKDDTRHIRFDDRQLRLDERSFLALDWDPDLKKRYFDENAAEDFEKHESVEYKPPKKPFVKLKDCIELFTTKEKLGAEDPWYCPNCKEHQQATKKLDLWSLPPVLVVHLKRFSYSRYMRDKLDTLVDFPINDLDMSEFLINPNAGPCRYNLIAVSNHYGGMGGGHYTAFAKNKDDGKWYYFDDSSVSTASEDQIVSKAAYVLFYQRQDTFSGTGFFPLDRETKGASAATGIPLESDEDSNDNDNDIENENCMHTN
# Procedure, shortened: as §1
# [10] = target: USP16 (UniProt Q9Y5T5)
# Procedure, shortened: as §1
# Sequence of UCHL1 (P09936 whole entry, looked up): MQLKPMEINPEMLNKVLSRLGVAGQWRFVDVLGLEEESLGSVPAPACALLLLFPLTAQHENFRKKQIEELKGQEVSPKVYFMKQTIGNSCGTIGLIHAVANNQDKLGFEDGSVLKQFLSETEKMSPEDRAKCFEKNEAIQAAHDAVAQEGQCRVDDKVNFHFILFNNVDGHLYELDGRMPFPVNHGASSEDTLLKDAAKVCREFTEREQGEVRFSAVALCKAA
# Sequence of USP10 (Q14694 whole entry): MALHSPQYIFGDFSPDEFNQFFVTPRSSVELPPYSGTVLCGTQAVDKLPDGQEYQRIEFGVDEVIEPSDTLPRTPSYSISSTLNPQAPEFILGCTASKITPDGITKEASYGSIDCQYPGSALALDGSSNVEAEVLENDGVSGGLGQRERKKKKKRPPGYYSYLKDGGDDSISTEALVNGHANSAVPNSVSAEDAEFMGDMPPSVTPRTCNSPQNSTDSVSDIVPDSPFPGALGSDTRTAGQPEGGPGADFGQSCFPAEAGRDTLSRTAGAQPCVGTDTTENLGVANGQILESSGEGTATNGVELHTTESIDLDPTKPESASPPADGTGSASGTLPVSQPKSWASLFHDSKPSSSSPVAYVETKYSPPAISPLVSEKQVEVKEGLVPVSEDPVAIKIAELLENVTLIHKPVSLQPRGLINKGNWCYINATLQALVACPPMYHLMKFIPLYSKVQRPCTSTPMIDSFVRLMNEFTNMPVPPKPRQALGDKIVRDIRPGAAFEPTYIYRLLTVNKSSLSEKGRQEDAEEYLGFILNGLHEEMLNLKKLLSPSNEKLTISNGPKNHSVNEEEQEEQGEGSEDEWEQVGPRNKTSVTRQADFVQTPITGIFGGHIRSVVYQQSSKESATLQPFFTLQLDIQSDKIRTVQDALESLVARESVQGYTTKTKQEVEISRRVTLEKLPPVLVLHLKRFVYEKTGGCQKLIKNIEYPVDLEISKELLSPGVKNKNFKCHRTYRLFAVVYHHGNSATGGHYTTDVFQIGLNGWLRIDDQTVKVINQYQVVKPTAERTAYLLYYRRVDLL
# Sequence of USP16 (Q9Y5T5 whole entry, looked up): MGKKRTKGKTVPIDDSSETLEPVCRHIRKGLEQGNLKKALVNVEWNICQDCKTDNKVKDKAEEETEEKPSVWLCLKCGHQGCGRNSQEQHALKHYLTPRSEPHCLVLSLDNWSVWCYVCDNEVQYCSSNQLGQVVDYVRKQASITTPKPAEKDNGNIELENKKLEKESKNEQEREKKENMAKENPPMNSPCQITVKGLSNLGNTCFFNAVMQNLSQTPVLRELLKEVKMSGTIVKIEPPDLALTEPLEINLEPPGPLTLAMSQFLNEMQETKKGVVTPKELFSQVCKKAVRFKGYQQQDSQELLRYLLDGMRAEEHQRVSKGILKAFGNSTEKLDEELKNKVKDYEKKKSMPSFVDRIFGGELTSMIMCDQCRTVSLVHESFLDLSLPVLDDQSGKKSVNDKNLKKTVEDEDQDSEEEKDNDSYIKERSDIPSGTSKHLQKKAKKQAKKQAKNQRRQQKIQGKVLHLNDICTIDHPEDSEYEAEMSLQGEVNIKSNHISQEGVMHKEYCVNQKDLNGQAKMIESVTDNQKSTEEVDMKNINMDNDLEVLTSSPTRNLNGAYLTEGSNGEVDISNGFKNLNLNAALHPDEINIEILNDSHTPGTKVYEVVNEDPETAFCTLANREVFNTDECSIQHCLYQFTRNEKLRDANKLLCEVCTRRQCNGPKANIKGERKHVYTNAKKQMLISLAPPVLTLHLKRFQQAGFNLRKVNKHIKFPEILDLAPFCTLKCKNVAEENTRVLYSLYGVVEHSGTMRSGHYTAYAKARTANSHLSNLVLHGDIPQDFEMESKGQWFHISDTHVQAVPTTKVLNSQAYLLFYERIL
compound,measurement,setting,value
Cl.O=C(CN1CCN(C(=O)CCl)CC1)Nc1ccc(F)cc1,log2 ratio of Biotin-Ahx-Ub-VS probe labelling,[1],0.226
same,log2 ratio of Biotin-Ahx-Ub-VS probe labelling,[2],0.0571
same,log2 ratio of Biotin-Ahx-Ub-VS probe labelling,[3],0.0678
same,log2 ratio of Biotin-Ahx-Ub-VS probe labelling,[4],0.149
same,log2 ratio of Biotin-Ahx-Ub-VS probe labelling,[5],-1.2 (active)
same,log2 ratio of Biotin-Ahx-Ub-VS probe labelling,[6],0.501
same,log2 ratio of Biotin-Ahx-Ub-VS probe labelling,[7],-0.0699
same,log2 ratio of Biotin-Ahx-Ub-VS probe labelling,[8],-0.0791
same,log2 ratio of Biotin-Ahx-Ub-VS probe labelling,[9],-0.113
same,log2 ratio of Biotin-Ahx-Ub-VS probe labelling,[10],0.138
